ALDH1A1 inh – blocks purified human ALDH1A1 activity. Potency, µM (series often up to 75.3 µM), without a hit: at the top dose activity, negative = inhibition, actives largely listed as inhibitors. 220,000 compounds, 7.3% hits. P00352. Purified ALDH1A1, NADH fluorescence, propionaldehyde substrate;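 also: potency is read from the fitted curve at half-maximal effect; plate controls were no enzyme wells and a reference inhibitor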
LMNA splice mod – changes lamin A minigene splicing in HeLa cells; HeLa LMNA splicing GFP/RFP minigene ratio, 48 h; Potency, µM (titrated, usually from 46.1 µM), inactives show at the highest dose ratio change, negative = inhibition, hits mostly inhibitors; 200,000 compounds, 0.01% hits; active = well fitted inhibition curve with a large enough effect in the signal ratio, with a control signal flat, not every such curve was filed as active; inconclusive = small, poorly fitted or top-dose-only effect, or effect the other way, or a change in a side signal; the % refers to the signal ratio; also: potency is read from the fitted curve at half-maximal effect
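Read-out is the ratio of GFP to DsRed2 object intensity, acquired by 488 nm laser-scanning cytometry on HeLa lamin A-EGFP minigene reporter cells. Compound incubation 48 hrs at 37 °C in Opti-MEM with 2% FBS; DMSO 0.5% final.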
PNC assembly inh – blocks assembly of the perinucleolar compartment | activity change (PNC), negative = inhibition, % at 10 µM | PC3M PTB-GFP, PNC prevalence imaging, 16 h; hits give low values | 140,000 compounds, 3.1% hits | AID 2417;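 active = readout at or below -70, meaning at least 70% loss of cells showing the perinucleolar compartment, a nuclear body marking cancer cells; inconclusive = readout between -30 and a set limit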;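 also: plate controls were DMSO wells for no effect and camptothecin positive control wells for full effect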
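PC3M cells stably expressing PTB-GFP, 750–1000 cells/well, treated 16 h at 37 °C with compound (23 nl of library stock), in duplicate. After paraformaldehyde fixation and Hoechst stain, imaged at 20x; PNC prevalence scored by image analysis.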
KinaseGlo FLuc – counter-screen: inhibitors of Kinase-Glo firefly luciferase; Q27757; Kinase-Glo luciferase, ATP luminescence, 8 min; Potency, µM (titrated, usually from 38.3 µM), inactives show top-dose activity change, negative = inhibition, hits mostly inhibitors; 200,000 compounds, 0.28% hits; active = well fitted inhibition curve with a large enough effect; inconclusive = small, poorly fitted or top-dose-only effect; also: potency is read from the fitted curve at half-maximal effect; nearly all actives have a fitted effect of over 60% in size
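Inhibition of Kinase-Glo luciferase light generation was assessed at 10 uM ATP in pH 7.2 imidazole buffer, with luminescence measured after eight minutes at ambient temperature.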
IMPase cell inh – membrane-permeable compound that blocks inositol monophosphatase | inhibition (IP1 accumulation), % at 46.1 µM | 120,000 tested, under 10 active | CHO-M1 cells, IP1 accumulation, HTRF TR-FRET ratio | P97697; active = well fitted curve in the direction sought with a large enough effect in the signal ratio, not every such curve was filed as active; inconclusive = small, poorly fitted or top-dose-only effect, or a change in a side signal; inactive = no such curve, though single readings can be large or run the other way; the % refers to the signal ratio;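 also: cells stimulated with carbachol in lithium chloride buffer; plate controls were DMSO basal wells for no effect and reference inhibitor wells for full effect; higher means more IMPase inhibition seen as more IP1 and lower FRET ratio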
Target sequence (P97697 whole entry, looked up): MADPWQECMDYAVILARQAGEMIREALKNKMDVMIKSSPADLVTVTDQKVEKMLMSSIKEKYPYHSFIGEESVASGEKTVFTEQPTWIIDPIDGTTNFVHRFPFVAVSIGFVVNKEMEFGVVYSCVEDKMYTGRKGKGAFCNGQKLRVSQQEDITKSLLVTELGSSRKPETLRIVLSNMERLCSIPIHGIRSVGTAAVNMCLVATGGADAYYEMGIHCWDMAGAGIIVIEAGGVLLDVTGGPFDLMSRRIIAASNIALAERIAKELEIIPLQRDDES
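In this qHTS, compounds (final up to 46 uM) act on CHO-M1 cells that are then activated through the M1 receptor with carbachol, in pH 7.4 buffer containing 50 mM LiCl, for 30 min. IP1 accumulation is quantified by the IP-One immunoassay.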
HPGD block – HPGD (human) dehydrogenase inhibition; P15428; Potency, µM, for inactives: at the top dose activity change, negative = inhibition, usual class: inhibitors; 150,000 compounds, 4.3% hits; purified HPGD, NADH fluorescence kinetic, PGE2 substrate; also: potency is read from the fitted curve at half-maximal effect
Target sequence (P15428 whole entry, looked up): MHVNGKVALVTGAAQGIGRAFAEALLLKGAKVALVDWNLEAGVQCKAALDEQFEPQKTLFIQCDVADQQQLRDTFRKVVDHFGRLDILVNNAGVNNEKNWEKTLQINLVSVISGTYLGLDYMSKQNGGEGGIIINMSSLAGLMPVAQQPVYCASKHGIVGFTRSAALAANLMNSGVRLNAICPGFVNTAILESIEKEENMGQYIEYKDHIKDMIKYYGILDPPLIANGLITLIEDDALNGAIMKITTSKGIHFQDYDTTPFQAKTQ
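20 nM HPGD preincubated 15 min at room temperature with compound in 50 mM Tris-HCl pH 8, 0.01% Tween 20. Started with 1 mM NAD+ and 30 uM prostaglandin E2; NADH fluorescence (360/450 nm) read 5 times over 30-s intervals, last minus first.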
The depositor's hits bear a star; ? = inconclusive; . = no result given; ! = not confirmed by another sample; [ ] = remark or other dose. Sampled rows, rich in hits. Any-hit rate of the full collection: about 10%. Unless noted, calls follow the shape of the dose curve; as a rule, active = well fitted inhibition curve with a large enough effect (not every such curve was filed as active); inconclusive = small, poorly fitted or top-dose-only effect, or another doubt; inactive = no such curve, though single readings can be large or run the other way. Unless noted, % is scaled to controls: 0 for no effect and ±100 for the full control effect.

SMILES	ALDH1A1 inh	LMNA splice mod	PNC assembly inh	KinaseGlo FLuc	IMPase cell inh	HPGD block
Cc1nc(SCC(=O)NCc2ccco2)c2c3c(sc2n1)CCCC3	10µM*	6%	?	-2%	9	14µM*
COc1cccc(NC(=O)CN(CCc2ccccc2)S(=O)(=O)c2ccc(Cl)cc2)c1	.	.	.	.	-3	.
Cc1c(Cl)cccc1NC(=O)CCn1c(=O)c2cccn2c2ccccc21	.	4%[46 µM]	.	.	.	.
COCC(=O)N1CCC[C@@]2(CCN(c3ccccn3)C2)C1	?	.	.	-3%	.	-24%
O=C(Nc1cccc(OC(F)(F)F)c1)c1ccc(Br)o1	22µM*	?	-22	-2%	-1	25µM*
CN(C)c1ncc2nc(CCc3ccccc3)c(=O)n(C[C@H]3CCCO3)c2n1	?	.	.	1%	.	?
Cc1ccc(C(=O)OCC(=O)NCCC2=CCCCC2)s1	?	2%	0	1%	0	-21%
CC1(C)CC(=O)C(C(C#Cc2ccccc2)C2=C(O)CC(C)(C)CC2=O)=C(O)C1	6.3µM*	3%	11	-2%	5	7.9µM*
Cn1cnnc1SC(C(=O)c1ccccc1)c1ccccc1 (stereo not given)	?	-15%	-10	-4%	-1	-25%
CCS(=O)(=O)c1ccc2oc(Nc3ccc(C(C)C)cc3)nc2c1	4µM*	-3%	28	-2%	-5	4µM*
O=CCCCC=O	-1%	?	.	.	.	-3%
COc1ccc(NC(=O)C2CCN(C(=O)c3cccs3)CC2)cc1OC	?	-9%	-7	-2%	-3	-6%
CC(=O)c1ccc(N2CCN(C(=O)c3ccc(Br)cc3)CC2)c(F)c1	10µM*	-3%	?	4%	14	28µM*
C[C@@H](C(=O)NCCF)[C@H]1C[C@]1(C)[C@H](NC(=O)OCc1ccccc1)c1ccccc1	?	.	.	-3%	.	-5%
COc1cccc(C(=O)COc2ccc3c(C)c(Cc4ccccc4)c(=O)oc3c2C)c1	5%	-5%	-100*	-1%	.	-10%
COc1ccc(NC(=O)c2ccc(-c3ccc([N+](=O)[O-])cc3)o2)cc1	2.2µM*	?	.	11%	.	.
O=C1CNC(=O)/C1=C\c1ccc(O)cc1	?	-13%	12	-8%	.	-21%
O=C(c1ccccc1)N1CCN(C(=S)NCc2ccc3c(c2)OCO3)CC1	18µM*	?	71	1%	.	32µM*
CCCC[n+]1c(-c2ccc(Cl)cc2Cl)csc1Nc1ccccc1	11%	-20%	?	1%	.	0%
CCN(CC)S(=O)(=O)c1ccc(NS(=O)(=O)c2ccc(O)c([N+](=O)[O-])c2)cc1	5µM*	-8%	-20	2%	.	35µM*
CCC1CCC2(CC1)NC(CO)(CO)CO2 (stereo not given)	3%	0%	?	0%	10	-7%
CCCCOc1ccccc1NC(=O)Cn1c(-c2nonc2N)nc2ccccc21	3%	?	-95*	1%	5	-14%
O=C(c1cccc(F)c1)N1CCC2(CCCN(Cc3nccs3)C2)CC1	1%	.	.	-3%	.	-5%
COC(=O)c1cc(OC)c(OC)cc1NC(=O)c1c(-c2ccccc2Cl)noc1C	28µM*	9%	18	4%	13	-12%
O=C(COc1ccccc1Cl)NC(=S)Nc1ccc(CN2CCOCC2)cc1	-1%	9%	18	8%	.	25µM*
SMILES	ALDH1A1 inh	LMNA splice mod	PNC assembly inh	KinaseGlo FLuc	IMPase cell inh	HPGD block
CCc1ccc2[nH]c(=O)c(CN(Cc3ccccc3OC)Cc3nnnn3Cc3ccco3)cc2c1	25µM*	?	6	0%	6	-15%
CCc1cccc(NC(=O)CN2C(=O)COc3ccc(S(=O)(=O)N4CCC(C)CC4)cc32)c1	.	-2%[46 µM]	.	.	.	.
O=C(CCN1C(=O)/C(=C/C=C/c2ccccc2)SC1=S)Nc1ccccn1	1%	.	.	.	.	.
COc1ccc(-c2cc(CNC(=O)CN(C)Cc3ccccc3)on2)cc1	4%	?	65	0%	3	25µM*
CCOc1ccccc1NC(=O)c1cc2c(=O)oc3ccccc3c2s1	.	6%[46 µM]	.	.	.	.
Cc1ccc(S(=O)(=O)NCCN=C(CN2CCOCC2)NS(=O)(=O)c2ccc(C)cc2)cc1	1.6µM*	-6%	?	1%	2	2%
O=[N+]([O-])c1ccc(Oc2ccc(-c3cnc4ccccc4n3)cc2[N+](=O)[O-])cc1	-6%	?	22	0%	1	-10%
COc1cc(C(=O)NC(c2ccccc2)c2ccccc2)cc(Cl)c1OC	2µM*	-10%	?	3%	-1	-2%
COc1ccc(CN=C(Nc2ccccc2)SC2CC(=O)NC2=O)cc1 (stereo not given)	-13%	.	.	-3%	.	.
O=C1CCCCC1c1cccc2ccccc12 (stereo not given)	10%	.	-11	.	.	0%
Cc1cccc(/C(N)=N/OC(=O)CCCN2C(=O)c3ccccc3C2=O)c1	0%	10%	19	-6%	-4	-24%
COc1ccc(N=N/C(=C\O)C(=O)c2ccco2)cc1	7.9µM*	-13%[46 µM]	.	-8%	.	.
Cc1cccc(NC(=S)N/N=C/c2c[nH]c3ccccc23)c1	9%	24%	-82*	-2%	.	-20%
CCCc1nc2c(nnn2Cc2ccccc2F)c(=O)[nH]1	-51%	-2%	-4	0%	-2	28µM*
COc1ccc(C2C(C(=O)N3CCN(c4ccccc4)CC3)c3ccccc3C(=O)N2C)cc1OC (stereo not given)	?	-7%	35	7%	-2	-8%
CC1(C)CC(=O)C(C=NCCN2CCNC2=O)=C(O)C1	20µM*	-1%	12	-4%	.	-12%
